# Reference: PubChem BioAssay
# “And” between values parts separate entries of the source, which are not always exact repeats. Equal values may be shown once. The source made the active and inactive calls.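 Rule for the calls, unless noted: active = compounds whose cell count with miR-34 switched on is under 0.7 times the count with it off; inactive = the rest.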
# How the values were obtained:
# [1] = stimulators of nuclear beta-catenin in C2C12, primary screen, imaging, WNT3A-conditioned medium, mouse C2C12, NPC library (AID 1117326; in the data active = nuclear beta-catenin stimulation mostly above about 4.2%, no sharp cut-off; inactive = mostly below about 10%); settings: stronger effect = higher value
# [2] = stimulators of insulin release from INS-1E, primary screen, cell-based, 5 mM glucose, NPC library (AID 1117329;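 active = compound raises insulin release from rat beta cells at 5 mM glucose, no numeric limit stated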); settings: rat INS-1E insulin secretion, at 10 µM, stronger effect = higher value
# [3] = growth inhibition of GSK3B-pretreated HCT116 cells – cell-based, CellTiter-Glo, 0.2 to 20 µM (AID 1117336;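 active = compounds lowering colon cancer cell viability after pretreatment blocking the GSK3B kinase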); settings: HCT116 viability after GSK3B inhibitor, at 20 µM, stronger effect = higher value
# [4] = inhibition of endothelial tube formation, primary screen, imaging, VEGF stimulated, CD31 staining, tube area, NPC library (AID 1117340;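 active = compound that reduces growth-factor-driven endothelial tube area in a mixed cell culture, no cutoff stated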); settings: VEGF-stimulated ADSC/ECFC co-culture, at 10 µM, stronger effect = higher value
# [5] = glucagon-like peptide 1 release enhancers, primary assay, NCI-H716 cell line, NPC library (AID 1117341;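 active = compound raises GLP1 secretion from the human gut endocrine cells, with no numeric limit stated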); settings: NCI-H716 cells, at 10 µM, stronger effect = higher value
# [6] = HCT116 colon cancer cell growth inhibition, primary screen, CellTiter-Glo luminescence, NPC library (AID 1117342;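 active = compounds that lower survival of HCT116 colon cancer cells in the luminescence readout, no numeric limit stated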); settings: at 20 µM (top of the series)
# [7] = CellTiter-Glo luminescent readout of SW480 viability loss, NPC library primary (AID 1117343;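 active = compounds that lower viability of the colon cancer cells in the luminescence readout, with no numeric limit stated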); settings: CellTiter-Glo luminescence; at 20 µM (top of the series) unless noted
# [8] = decreased DLD-1 cellular survival, CellTiter-Glo luminescent readout, NPC compound collection, primary HTS (AID 1117346;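 active = compounds that lower survival of DLD-1 colon cancer cells in the luminescence readout, no cutoff given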); settings: DLD-1 viability, CellTiter-Glo luminescence; at 20 µM (top of the series)
# [9] = differential killing of epithelial or mesenchymal cells, primary screen, imaging, PC-3E GFP, TEM4-18 mCherry, co-culture (AID 1345086;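 active = compounds killing one labelled cell type while sparing the other, by normalised counts and ratio limits, not self-fluorescent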;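 for all read-outs here: cells exposed to compound for 72 h before imaging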;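 for red/green cell ratio (normalised): normalised mesenchymal count divided by normalised epithelial count so high means epithelial killing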); settings: imaging cell counts, at 1 µM; for red/green cell ratio (normalised): actives lie on both sides, counts scaled to control wells, 1 = unselective
# [10] = sensitizers of A549 cells to miR-34 induction, primary screen, imaging, A549 dox-inducible miR-34, nuclei and caspase counts (AID 1347080); settings: A549 miR-34 inducible, Hoechst nuclei count, 48 h
# [11] = survival rescue of mitochondrial mutant cells in low glucose, primary screen, MELAS cybrids, Rieske KO mouse fibroblasts, CellTiter-Glo (AID 1508586;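 active = mean z-score across replicates of 1.96 or higher in either the MELAS or the Rieske mutant cell line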;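 note: z relative to plate mean and SD of compound and empty wells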)
# [12] = molecular target: NAD(+) hydrolase SARM1 (Homo sapiens) (UniProt Q6SZW1); assay: SARM1 TIR NADase inhibitors, cell lysate, NAD-Glo luminescence (AID 1508614;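 active = compound whose remaining NAD level is above about 45 nM, limit read from the data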;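 note: higher remaining NAD means stronger inhibition of SARM1 NADase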); settings: SAM-TIR HEK293T lysate NADase, at 1 µM, stronger effect = higher value
# NAD(+) hydrolase SARM1 (Homo sapiens), sequence (Q6SZW1 whole entry, looked up): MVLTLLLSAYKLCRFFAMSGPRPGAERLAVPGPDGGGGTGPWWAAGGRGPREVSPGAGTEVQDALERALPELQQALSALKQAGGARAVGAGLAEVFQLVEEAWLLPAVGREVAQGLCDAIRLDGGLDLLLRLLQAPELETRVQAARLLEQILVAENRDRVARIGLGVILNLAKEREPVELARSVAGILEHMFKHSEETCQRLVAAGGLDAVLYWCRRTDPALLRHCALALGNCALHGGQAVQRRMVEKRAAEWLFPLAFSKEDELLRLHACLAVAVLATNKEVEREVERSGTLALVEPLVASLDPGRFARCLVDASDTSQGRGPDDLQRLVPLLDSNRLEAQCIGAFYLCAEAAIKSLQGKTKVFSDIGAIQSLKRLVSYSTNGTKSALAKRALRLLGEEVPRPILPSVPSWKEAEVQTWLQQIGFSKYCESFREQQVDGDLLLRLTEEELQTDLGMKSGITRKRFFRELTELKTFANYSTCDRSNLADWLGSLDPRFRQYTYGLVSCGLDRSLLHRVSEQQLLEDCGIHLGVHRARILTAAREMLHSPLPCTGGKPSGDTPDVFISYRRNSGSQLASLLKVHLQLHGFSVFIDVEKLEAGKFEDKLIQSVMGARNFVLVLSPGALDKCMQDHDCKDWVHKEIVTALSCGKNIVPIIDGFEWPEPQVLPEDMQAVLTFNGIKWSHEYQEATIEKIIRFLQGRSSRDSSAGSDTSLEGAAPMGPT
# [13] = hESC survival regulators, cell-based (AID 493140; call rule not given here;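 note: cells exposed to compounds for four days before counting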); settings: human embryonic stem cell survival screen; stronger effect = higher value
# [14] = liver-stage malaria parasite growth inhibition, primary screen, cell-based, HepG2, luciferase luminescence, HepG2 viability (AID 624349; in the data active = parasite load remaining mostly below about 12%, no sharp cut-off; inactive = mostly above about 10%;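 note: 100% = mean of DMSO negative control wells on the same plate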); settings: P. berghei liver stage in HepG2, luciferase luminescence, concentration not given here; parasite load remaining: stronger effect = lower value; viability: measured here: HepG2 viability without parasites
# [15] = measured here: epithelial PC-3E GFP cell survival
# [16] = measured here: mesenchymal TEM4-18 mCherry cell survival
# [17] = stronger effect = lower value, cell number ratio, induced over uninduced
# [18] = measured here: relative caspase fold change +Dox/-Dox
# [19] = measured here: total cells with miR-34 induction, stronger effect = lower value
# [20] = measured here: total cells without miR-34 induction
# [21] = MELAS cybrid survival, CellTiter-Glo 48 h, stronger effect = higher value
# [22] = Rieske KO mouse fibroblast survival, CellTiter-Glo 72 h
compound,measurement,setting,value
O=C(O)c1cc(-c2ccccc2)nc2ccccc12,nuclear beta-catenin stimulation,[1]; at 10 µM,2.1% (inactive)
same,nuclear beta-catenin stimulation,"[1]; stimulation, at 2 µM",0.6%
same,insulin secretion stimulation,[2],-1.6% (inactive)
same,viability decrease,[3],5.55% (inactive)
same,tube area decrease,[4],1.3% (inactive)
same,GLP1 secretion stimulation,[5],4.2% (inactive)
same,inhibition of viability,[6],-8.1% (inactive)
same,viability decrease (inhibition),[7],27.9% (inactive)
same,viability decrease (inhibition),[8],8.8% (inactive)
same,red/green cell ratio (normalised),[9],0.87 (inactive)
same,normalised cell number,[9]; [15],0.9
same,normalised cell number,[9]; [16],0.78
same,fold change,[10]; [17],0.909 (inactive) and 0.965 (inactive)
same,fold change,[10]; [18],0.94 and 1.19
same,cell count,[10]; [19],8690 and 8580
same,cell count,[10]; [20],9560 and 8890
same,z-score,[11]; [21],-0.261 (inactive)
same,z-score,[11]; [22],-0.139
same,remaining NAD,[12],10 nM (inactive)
CCCCNc1ccc(C(=O)OCCOCCOCCOCCOCCOCCOCCOCCOCCOC)cc1,survival,[13],33.2 (inactive)
same,parasite load remaining,[14],14% (inactive) and 88.5% (inactive)
same,viability,[14],47.7% and 90.2%
same,nuclear beta-catenin stimulation,[1]; at 10 µM,-0.8% (inactive)
same,nuclear beta-catenin stimulation,"[1]; stimulation, at 2 µM",0.5%
same,insulin secretion stimulation,[2],-2.3% (inactive)
same,viability decrease,[3],9.3% (inactive)
same,tube area decrease,[4],4.2% (inactive)
same,GLP1 secretion stimulation,[5],-2.3% (inactive)
same,inhibition of viability,[6],31.5% (inactive)
same,viability decrease (inhibition),[7],13% (active)
same,viability decrease (inhibition),[8],-17.6% (inactive)
same,red/green cell ratio (normalised),[9],1.21 (inactive)
same,normalised cell number,[9]; [15],0.86
same,normalised cell number,[9]; [16],1.04
same,fold change,[10]; [17],0.937 (inactive)
same,fold change,[10]; [18],1.37
same,cell count,[10]; [19],8120
same,cell count,[10]; [20],8660
same,z-score,[11]; [21],-0.167 (inactive)
same,z-score,[11]; [22],0.149
same,remaining NAD,[12],10 nM (inactive)
CN1C(=O)CC(c2ccccc2)C1=O (centres undefined),survival,[13],19.1 (inactive)
same,parasite load remaining,[14],94.6% (inactive)
same,viability,[14],73.1%
same,nuclear beta-catenin stimulation,[1]; at 10 µM,0.4% (inactive)
same,nuclear beta-catenin stimulation,"[1]; stimulation, at 2 µM",0.3%
same,insulin secretion stimulation,[2],-0.7% (inactive)
same,viability decrease,[3],4.95% (inactive)
same,tube area decrease,[4],-2.7% (inactive)
same,GLP1 secretion stimulation,[5],-0.4% (inactive)
same,inhibition of viability,[6],-5.7% (inactive)
same,viability decrease (inhibition),[7],54.4% (active)
same,viability decrease (inhibition),[8],12.9% (inactive)
same,red/green cell ratio (normalised),[9],0.99 (inactive)
same,normalised cell number,[9]; [15],1.01
same,normalised cell number,[9]; [16],1
same,fold change,[10]; [17],0.941 (inactive) and 0.972 (inactive)
same,fold change,[10]; [18],1.17 and 0.864
same,cell count,[10]; [19],9250 and 9510
same,cell count,[10]; [20],9830 and 9780
same,z-score,[11]; [21],0.397 (inactive)
same,z-score,[11]; [22],0.0941
same,remaining NAD,[12],10 nM (inactive)
CC(=O)Nc1ncc([N+](=O)[O-])s1,nuclear beta-catenin stimulation,[1]; at 10 µM,-0.3% (inactive)
same,nuclear beta-catenin stimulation,"[1]; stimulation, at 2 µM",0.5%
same,insulin secretion stimulation,[2],-2.2% (inactive)
same,viability decrease,[3],4.2% (inactive)
same,tube area decrease,[4],5.9% (inactive)
same,GLP1 secretion stimulation,[5],-1.7% (inactive)
same,inhibition of viability,[6],12% (inactive)
same,viability decrease (inhibition),[7],9.6% (inactive)
same,viability decrease (inhibition),[8],13.5% (inactive)
same,red/green cell ratio (normalised),[9],1.12 (inactive)
same,normalised cell number,[9]; [15],0.93
same,normalised cell number,[9]; [16],1.04
same,fold change,[10]; [17],0.863 (inactive) and 0.891 (inactive)
same,fold change,[10]; [18],1.13 and 1.04
same,cell count,[10]; [19],8350 and 8950
same,cell count,[10]; [20],9670 and 10000
same,z-score,[11]; [21],-0.179 (inactive)
same,z-score,[11]; [22],-0.168
same,remaining NAD,[12],10 nM (inactive)
CN1C(=O)OC(C)(C)C1=O,survival,[13],8.08 (inactive)
same,parasite load remaining,[14],83.9% (inactive) and 86.8% (inactive) and 50.6% (inactive)
same,viability,[14],107% and 78.1% and 129%
same,nuclear beta-catenin stimulation,[1]; at 10 µM,1.4% (inactive)
same,nuclear beta-catenin stimulation,"[1]; stimulation, at 2 µM",-0.1%
same,insulin secretion stimulation,[2],1% (inactive)
same,viability decrease,[3],31.5% (inactive)
same,tube area decrease,[4],13.2% (inactive)
same,GLP1 secretion stimulation,[5],-0.3% (inactive)
same,inhibition of viability,[6],28% (inactive)
same,viability decrease (inhibition),[7],54.4% (active)
same,viability decrease (inhibition),[8],87.4% (active)
same,red/green cell ratio (normalised),[9],0.94 (inactive)
same,normalised cell number,[9]; [15],0.96
same,normalised cell number,[9]; [16],0.9
same,fold change,[10]; [17],0.862 (inactive) and 0.885 (inactive)
same,fold change,[10]; [18],1.14 and 3.65
same,cell count,[10]; [19],9130 and 11500
same,cell count,[10]; [20],10600 and 13000
same,z-score,[11]; [21],0.482 (inactive)
same,z-score,[11]; [22],-0.121
same,remaining NAD,[12],10 nM (inactive)
